# From PubChem
# FLuc inh: inhibitors of firefly (Photinus pyralis) luciferase. P08659. purified P. pyralis luciferase, luminescence, biochemical. Potency, µM (series often up to 115 µM), usual class: inhibitors. hit rate 2.5% among 76,000; also: nearly all actives have a fitted effect of over 65% in size
# Target sequence (P08659 whole entry, looked up): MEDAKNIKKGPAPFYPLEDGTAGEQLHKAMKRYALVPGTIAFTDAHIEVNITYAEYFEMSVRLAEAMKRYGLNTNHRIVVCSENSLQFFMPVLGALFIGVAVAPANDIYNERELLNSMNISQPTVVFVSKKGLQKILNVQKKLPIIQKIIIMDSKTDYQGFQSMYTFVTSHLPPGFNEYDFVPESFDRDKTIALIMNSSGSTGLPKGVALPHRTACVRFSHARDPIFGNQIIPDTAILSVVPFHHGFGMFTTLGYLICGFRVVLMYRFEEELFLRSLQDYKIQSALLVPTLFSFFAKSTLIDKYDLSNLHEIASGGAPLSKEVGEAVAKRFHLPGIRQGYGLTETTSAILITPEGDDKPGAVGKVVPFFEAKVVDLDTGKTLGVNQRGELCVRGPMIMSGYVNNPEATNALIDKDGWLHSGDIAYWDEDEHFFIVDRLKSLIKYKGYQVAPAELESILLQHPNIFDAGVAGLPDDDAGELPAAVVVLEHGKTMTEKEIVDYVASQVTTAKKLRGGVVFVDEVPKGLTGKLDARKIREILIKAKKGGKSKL
#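 Luminescence read by CCD imager after adding enzyme (10nM final) to wells holding compound, titrated in qHTS. Substrates 10uM each D-luciferin and ATP; buffer 50mM Tris acetate pH 7.5, 10mM Mg acetate, Tween-20, BSA.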
# 3T3 cytotox: cytotoxic compounds in NIH 3T3 cells; Potency, µM (top dose mostly 96.7 µM), most hits filed as inhibitors; NIH 3T3 viability, CellTiter-Glo ATP luminescence, 48-72 h; hit rate 4.3% among 94,000; AID 1345082; also: nearly all actives have a fitted effect of over 55% in size
#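 NIH 3T3 cells at 400 cells/well received 23 nL of compound by pintool and were incubated 48 or 72 h at 37 °C. Viability was read as ATP-coupled CellTiter-Glo luminescence.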
# hNpr1 antagonist: human Npr1 receptor antagonism | hit rate 1.6% among 76,000 | HEK293 hNpr1 GloSensor cGMP, ANP-stimulated luminescence | Potency, µM (top dose mostly 46.3 µM), actives largely listed as inhibitors; calls by dose curve; also: nearly all actives have a fitted effect of over 60% in size
#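 Compound pre-incubated 30 min at room temperature on GloSensor-loaded HEK293 cells stably carrying hNpr1 and the pGS-40F cGMP biosensor. Stimulation uses hNppA at 0.1 nM final; luminescence is taken at baseline and 20 min post-agonist.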
# HEK293 tox: HEK 293 cell cytotoxicity; hit rate 6.6% among 94,000; Potency, µM (top dose mostly 115 µM), usual class: inhibitors; HEK 293 viability, ATP luminescence (CellTiter-Glo), 48-72 h; AID 1345083; also: nearly all actives have a fitted effect of over 60% in size
#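 Pintool-delivered compounds were incubated with HEK 293 cells (250 cells/well) at 37 degree Celsius for 48 or 72 hr. ATP-dependent luminescence (CellTiter-Glo) then reported remaining viable cells.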
# Numbers stand for hits; – = inactive; ? = inconclusive; · = not tested or not shown. In the library only some 11% were active in any assay of this set; here they are far more common. Unless noted, calls follow the shape of the dose curve; as a rule, active = well fitted curve in the direction sought with a large enough effect; inconclusive = small, poorly fitted or top-dose-only effect, or another doubt; inactive = no such curve, though single readings can be large; an effect the other way counts as inactive or inconclusive.
SMILES,FLuc inh,3T3 cytotox,hNpr1 antagonist,HEK293 tox
O=C(Cn1cccc1-c1nc(-c2ccc3c(c2)OCO3)no1)Nc1ccc2c(c1)OCCO2,–,–,–,?
Cc1ccccc1OCc1nc(C2CN(C(=O)NCc3ccccc3)C2)no1,?,?,–,?
O=C(NCc1cccc(C(F)(F)F)c1)c1cn2cc(-c3ccccc3)sc2n1,·,–,·,45µM
CC(=O)Nc1cccc(-c2cnc3n[nH]c(-c4ccc5c(c4)OCO5)c3n2)c1,?,25.1µM,–,22.4µM
CNc1cc(C2CC(NS(=O)(=O)c3cc(C)sc3C)C2)nc(N)n1 (configuration not stated),–,?,–,?
COc1ccc(-c2cc(N3CCCC(NC(=O)c4ccc(C)cc4)C3)n[nH]2)cc1 (configuration not stated),?,?,–,?
CCOC(=O)N1CCC(COc2ccc3c(cnn3CC[S+](C)(=O)[O-])c2)CC1,?,79µM,?,?
COc1cccc(-c2noc(-c3ccc(NCCn4cccn4)nc3)n2)c1OC,16µM,?,?,22µM
Cc1nn(-c2ccc(C(C)C)cc2)c(C)c1[C@@H]1C=C[C@@H](NC(=O)NCc2ccccc2)C1,?,25µM,7.1µM,25µM
Cn1cc(CC(=O)N2CCCc3ncc(C(=O)Nc4cccnc4)cc32)c2ccccc21,–,?,–,?
O=C(Nc1cnc(-c2cccc(Cl)c2)nc1)c1ccsc1,?,–,–,–
Cc1ccc(C2Cn3nnc(C(=O)N4CCC(C(=O)Nc5cccc(Cl)c5)CC4)c3CO2)cc1 (configuration not stated),28.2µM,?,–,39.8µM
Cc1ccc(Cn2c(C3CCN(C(=O)c4ccc(C(F)(F)F)cc4)CC3)n[nH]c2=O)cc1,–,?,–,?
FC(F)(F)c1ccc2nc([C@H]3CCN(Cc4ccc(Cl)cc4)C3)[nH]c2c1,?,?,?,22.4µM
Clc1cnccc1CN1CCNc2cc(-c3ccccc3)ncc2C1,28µM,?,–,?
Cc1noc2c(NCCN(C)C)cc(-c3ccccn3)nc12,–,?,–,79µM
COc1cc(NC(=O)c2cc3c(N4CCSCC4)nc(C)cn3n2)cc(OC)c1OC,–,?,–,35µM
COCC(=O)N1CCN(C(=O)c2nc3cccnc3n(CC(C)C)c2=O)CC1,·,–,·,–
CC(C)CN1CCN(C2CCOC3(CCN(C(=O)C4CCOCC4)CC3)C2)CC1 (configuration not stated),·,–,·,–
COc1ccc(CN2CCNc3cnc(Nc4ccccc4)cc3C2)cc1,–,?,?,89.1µM
O=C(c1ccc(C(F)(F)F)cc1)N1CCC2(C1)C(=O)N(Cc1ccccc1)c1ccccc12 (configuration not stated),–,25µM,?,22µM
COc1ccc(-c2cc(N3CCN(C(=O)c4ccc(C)cc4C)CC3)n[nH]2)cc1,–,?,?,40µM
Cc1nn(-c2ccccc2)c2c1C(C(C)C)N(C1CCN(C(=O)c3ccccc3F)C1)C2=O (configuration not stated),·,?,·,79µM
CNC(=O)c1cc(C2CC2)nc2onc(C3CCCN3C(=O)c3ccc(C(F)(F)F)cc3)c12 (configuration not stated),·,–,·,–
COCCNC(=O)c1nc2cccnc2n(Cc2ccccc2)c1=O,·,–,·,–
SMILES,FLuc inh,3T3 cytotox,hNpr1 antagonist,HEK293 tox
COCCNc1ncccc1-c1noc([C@@H]2CCCN2Cc2ccco2)n1,–,–,–,–
COc1cccc(-c2noc(-c3ccc(NCCCSC)nc3)n2)c1OC,25µM,?,?,?
CCNC(=O)N1CC2=CC(C)(C)COc3ccc(OC)c(c32)C1,·,–,·,?
COc1cc(Nc2nc(-c3ccccc3)no2)cc(OC)c1OC,31.6µM,?,–,?
Cc1ccc(OCc2nc(C3CN(C(=O)Cc4ccsc4)C3)no2)cc1,–,?,–,89µM
Oc1cc(-c2csc3ccccc23)cc2c1OCCNC2,–,?,–,20µM
O=C(Cc1ccccc1)Nc1cc(-c2ccncc2)nn1-c1ccccc1,·,–,·,?
Cc1ccc(C(=O)NC2CCCN(c3cc(-c4ccc(Cl)cc4)[nH]n3)C2)cn1 (configuration not stated),?,?,–,28µM
O=C(NCc1ccccc1F)c1ccc2c(c1)CN(Cc1cccc(F)c1F)CCO2,–,?,–,?
Cn1c(CN2CCCCC2)nnc1C1CCCN(C(=O)c2cocn2)C1 (configuration not stated),–,–,–,–
COCCc1noc(-c2nc(-c3ccccc3)no2)n1,20µM,–,–,–
CC(C)(C)NC(=O)N1CCCCCCNC(=O)[C@@H]2C[C@@H](C(=O)N3CCc4ccccc4C3)C[C@@H]21,–,–,–,–
Cc1ccc(-c2noc([C@@H]3C[C@H](NC(=O)Nc4cccc(F)c4)CN3C)n2)cc1,63µM,?,?,63µM
COc1ccc(C(=O)N2CCC(Oc3ccc(-c4noc(C5CC5)n4)cc3)C2)cn1 (configuration not stated),·,?,·,35µM
CC(NC(=O)CCc1conc1-c1ccccc1)c1ccc(F)cc1 (configuration not stated),18µM,–,–,?
COc1cccc(C(=O)N2CCC(N3C[C@H](O)C[C@H]3C(=O)Nc3ccc4c(c3)OCCO4)CC2)c1,–,–,–,–
O=C(c1cccc(F)c1)N1CCCC(Cc2noc(-c3ccccc3)n2)C1 (configuration not stated),–,32µM,–,?
COc1ccc(C(=O)N2CCCC(C(=O)N3CCC(N4Cc5cccn5C4=O)CC3)C2)cc1 (configuration not stated),·,–,·,?
CC1(CCCCN2CCOCC2)COc2ccc(C(=O)Nc3ccc(Cl)cc3)cc2N1 (configuration not stated),?,?,–,50.1µM
O=C(Nc1ccc(Cl)cc1Cl)c1ccc2ccnn2c1,2.82µM,–,–,?
CC1=C[C@@H](CNC2CCOCC2)[C@H](C(C)C)C[C@H]1Cc1nc2ccccc2n1C,–,?,–,?
Cc1cnc(C(=O)N2CC(Oc3ccccc3-c3nc(C4CC4)no3)C2)cn1,–,–,–,?
COc1ccc(C(=O)N2CCc3nc(C(C)C)nc(-c4ccc(O)cc4)c3C2)cc1,–,–,–,–
COc1cc(-c2nc(-c3c(C)noc3C)cc3c2cc(C)n3C)ccn1,–,?,–,?
CC(=O)N1CCN(C(=O)C[C@@H]2C[C@@H](C(C)C)[C@H](CNC(=O)c3cncnc3)C=C2C)CC1,–,–,–,–
COc1ccc(CCNC(=O)c2ccc3nnc(-c4ccc(Cl)cc4)n3c2)cc1,·,–,·,–
Cn1ncc2c(C(=O)Nc3ccccc3Cl)cc(-c3ccc(Cl)cc3Cl)nc21,·,–,·,–
